Only some compounds are listed: those with a hit (about 1.3% of all), similar ones and a draw of the others.
GALR2 blocker: blocks the human galanin receptor 2; O43603; GALR2-expressing cells, antagonist mode; inhibition, % at 4 µM; 0.39% of 140,000 active; AID 828;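 also: cells stimulated with galanin 1-16 at roughly its EC80; 0% = agonist challenge control and 100% = basal control without agonist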
Target sequence (O43603 whole entry, looked up): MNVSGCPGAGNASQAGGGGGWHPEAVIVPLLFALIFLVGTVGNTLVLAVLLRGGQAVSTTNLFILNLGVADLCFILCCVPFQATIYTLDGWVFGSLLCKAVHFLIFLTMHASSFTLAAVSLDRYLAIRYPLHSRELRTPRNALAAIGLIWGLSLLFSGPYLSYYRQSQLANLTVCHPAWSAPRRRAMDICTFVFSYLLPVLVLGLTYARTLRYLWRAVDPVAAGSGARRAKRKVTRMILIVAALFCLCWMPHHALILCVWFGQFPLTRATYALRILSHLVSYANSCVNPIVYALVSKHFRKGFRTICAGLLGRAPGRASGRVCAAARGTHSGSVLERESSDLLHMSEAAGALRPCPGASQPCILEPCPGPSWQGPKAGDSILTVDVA
S1P2 antag: S1P2 (human) receptor antagonism; O95136; cell-based S1P2 antagonist assay, inhibition at 5 uM; inhibition, % at 5 µM; 0.21% of 97,000 active; in the data active = inhibition above about 45%;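 also: CRE beta-lactamase reporter cells expressing human S1P2 stimulated with S1P; 0% = agonist at EC80 alone and 100% = agonist plus reference antagonist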
GALR2 ag: agonists of human galanin receptor 2 (GALR2) | O43603 | GALR2-expressing cells, agonist activation read-out | activation, % (no concentration beside the values) | 0.48% of 140,000 active | AID 803; in the data active = activation above about 5%, passing the limit was not always enough;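 also: 0% = vehicle buffer wells and 100% = reference agonist at full effect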
S1P2 ag: agonists of human S1P2 receptor; 0.46% of 97,000 active; S1P2-expressing cell line, agonist reporter read-out; activation, % at 4.5 µM; O95136; AID 729; in the data active = activation above about 16%;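 also: 0% = vehicle low control and 100% = maximal reference agonist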
Candida biofilm: kills Candida albicans biofilms. C. albicans biofilm + clotrimazole, Alamar Blue. inhibition, % at 6 µM. 0.14% of 85,000 active. AID 834;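 active = inhibition above 20%; inactive = inhibition below 20%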;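 also: preformed 24 hr biofilms exposed to compound for 48 hr; 0% = biofilm without compound and 100% = blank killed by clotrimazole plus chlorhexidine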
Phagocytosis inh: inhibitors of macrophage phagocytosis; 0.07% of 110,000 active; J774A.1 macrophage IgG-bead phagocytosis, imaging; AID 1029; inhibition, % at 5 µM;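 active = inhibition above the mean of the plate negative controls plus 5 SD, cut at about 13% in these data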;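 also: phagocytic index as fraction of beads internalized from green versus red external bead signal; plate controls were DMSO negative control for no effect and cytochalasin-D positive control for full effect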
GALR2 agon conf: GALR2 (human) agonism confirmed | 10% of 460 active | activation, % at 5.6 µM | shares compounds with GALR2 ag | GALR2-expressing cells, agonist activation; in the data active = activation above about 8.4%;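 also: 0% = buffer-only vehicle wells and 100% = full reference agonist response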
BLA activ ctr: counter-screen for GALR2 agonists: beta-lactamase reporter activators. CHO NFAT-bla reporter, beta-lactamase FRET activation. shares compounds with GALR2 ag. activation, % at 5.6 µM. AID 865. 10% of 460 active;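 active = activation above the screen-wide mean activation plus 3 SD, cut at about 8% in these data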;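 also: 0% = DMSO with PBS wells and 100% = thapsigargin positive control wells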
GALR2 blk conf: GALR2 (human) antagonism confirmed; shares compounds with GALR2 blocker; AID 866; inhibition, % at 4 µM; GALR2-expressing cells, antagonist mode, inhibition; 60% of 480 active;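 also: cells stimulated with galanin at about its EC80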
BLA inh counter: beta-lactamase inhibition, GALR2 counterscreen; shares compounds with GALR2 blocker; CHO NFAT-BLA reporter, beta-lactamase FRET, thapsigargin-stimulated; inhibition, % at 4.2 µM; 36% of 480 active;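 active = inhibition above the mean inhibition across tested compounds plus 3 SD, cut at about 27% in these data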;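 also: 0% = 500 nM thapsigargin stimulated wells and 100% = unstimulated BSA only wells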
The depositor's hits bear a star; . = not tested or not shown. Rule as the data show it, unless noted: active = inhibition above about 27%; inactive = the rest.

SMILES	GALR2 blocker	S1P2 antag	GALR2 ag	S1P2 ag	Candida biofilm	Phagocytosis inh	others
C=CCn1c(O)c(C(CC)=NCCc2ccccc2)c(=O)[nH]c1=O	-13	-6	12*	-3	5	0	GALR2 agon conf=0;BLA activ ctr=1
COC(=O)C[C@]1(C(=O)OC)CN(C#N)N(c2ccc(Cl)cc2)C12c1ccccc1-c1ccccc12	40*	36	-3	-7	7	.	GALR2 blk conf=44*;BLA inh counter=32*
COc1cc2c3cc1Oc1cc(ccc1O)C[C@@H]1c4c(cc(OC)c(O)c4Oc4ccc(cc4)C[C@H]3N(C)CC2)CCN1C	-1	.	9.6*	.	.	.	GALR2 agon conf=12*;BLA activ ctr=1
CCCCCc1nc2c(c(=O)c3ccccc3n2C)c(=O)n1C1CCCCCC1	-2	.	7.3*	.	.	-8
Cc1c2ccncc2c(C)c2c1[nH]c1ccccc12	1	.	12*	.	.	.	GALR2 agon conf=13*;BLA activ ctr=4
Cn1cccc1/C=C1/C(=O)NC(=O)N(Cc2ccccc2)C1=O	29*	.	0	.	.	11	GALR2 blk conf=36*;BLA inh counter=66*
CCOC(=O)CC1=C(C(=O)OCC)C2(C(=O)N1CC(=O)OC)C(C#N)=C(N)Oc1ccccc12 (stereo unspecified)	-5	6	-1	-4	6	.
O=c1cc(C(F)(F)F)c2cc3c4c(c2o1)CCCN4CCC3	36*	36	9	-4	9	2	GALR2 agon conf=2;BLA activ ctr=-1;GALR2 blk conf=32*;BLA inh counter=44*
COCCNP(=O)(c1ccccc1)c1nc2ccccc2s1 (stereo unspecified)	-7	23	12*	1	.	0	GALR2 agon conf=-1;BLA activ ctr=0
CCCCn1c(O)c(C=NCCCN(CC)CC)c(=O)[nH]c1=O	-5	13	0	-2	0	0
CN[C@H]1C[C@H]2O[C@@](C)([C@H]1OC)n1c3ccccc3c3c4c(c5c6ccccc6n2c5c31)C(=O)NC4	104*	.	-4	.	.	.	GALR2 blk conf=105*;BLA inh counter=108*
CC(NC1CCCCC1)C(O)C12CC3CC(CC(C3)C1)C2 (stereo unspecified)	6	-11	19*	-4	2	1	GALR2 agon conf=0;BLA activ ctr=-2
C=CCN1C(=O)NC(=O)/C(=C/c2cccn2C)C1=O	10	-1	-1	-3	.	.
CC(=O)OC1C2CCC1C(N1CCCC1)CC2 (stereo unspecified)	3	-1	-3	-4	4	.
CCC(C)NC(=O)c1c(N)n(CCCOC)c2nc3ccccc3nc12 (stereo unspecified)	-9	-69	16*	25*	9	-1
O=C(Cn1ncc2c3ccccc3n(Cc3ccccc3)c2c1=O)N1CCC2(CC1)OCCO2	3	.	-1	.	4	-1
CC(C)COc1ccc(C2(C#N)CC[N+](C)(C)CC2)cc1	6	11	-2	-2	.	.
CC(NC(C)(C)C)C(=O)c1cccc(Cl)c1 (stereo unspecified)	-1	.	-2	.	2	.
COc1ccc(C[C@@H]2c3cc(O)c(OC)cc3CCN2C)cc1O	2	.	-1	.	.	.
Cc1ccc(N2C(=O)NC(=O)C3(Cc4ccccc4N4CCN(c5ccccc5)CC43)C2=O)cc1 (stereo unspecified)	-1	-5	-2	1	-4	-1
COc1cccc(N2C(=O)NC(=O)/C(=C/c3ccc4c5c(cccc35)CC4)C2=O)c1	9	.	-1	.	.	.
COc1ccc(CCNC(=O)c2c(N)n(CCN3CCOCC3)c3nc4ccccc4nc23)cc1	-6	-24	7	27*	.	0
C=CCNC(=O)c1c(N)n(Cc2ccco2)c2nc3ccccc3nc12	-19	-15	6.4*	18*	15	0
CCOc1cc2[nH]c(=S)n(CCCC(=O)N3CCC4(CC3)OCCO4)c(=O)c2cc1OCC	2	-6	-2	-5	0	4
O=c1c(/C=N/N2CCOCC2)c(O)n(-c2ccccc2)c(=S)n1-c1ccccc1	-2	.	0	.	.	-1
CCCCCc1nc2ccccc2c(=O)n1-c1ccccc1[N+](=O)[O-]	-15	.	-1	.	.	.

Assay outcomes from PubChem BioAssay.
